PAFAH2 FP inh: inhibitors of human PAFAH2. recombinant PAFAH2, FP-rhodamine activity probe, fluorescence polarization. actives 0.99% (n = 340,000). AID 492956. inhibition, % at 3.39 µM. Q99487;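 active = inhibition above the mean over all tested compounds plus 3 SD, cut at about 30% in these data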;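 also: inhibitors block probe labeling of enzyme so polarization drops; 0% = enzyme with DMSO and 100% = wells lacking PAFAH2 protein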
PME-1 inh: PME-1 (human) inhibition. recombinant PME-1, FP-Rh probe fluorescence polarization. inhibition, % at 5.9 µM. actives 0.53% (n = 320,000);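 active = inhibition above the campaign mean of all compounds plus 3 SD, cut at about 26% in these data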;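 also: competitive labeling of PME-1 active site by serine hydrolase directed probe; 0% = PME-1 with DMSO and 100% = wells lacking PME-1 enzyme; inhibitors block probe labeling so polarization falls and inhibition rises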
pPAFAH inh: inhibitors of human plasma PAF acetylhydrolase (pPAFAH); actives 1.5% (n = 330,000); inhibition, % at 3.39 µM; recombinant pPAFAH, FP-rhodamine probe fluorescence polarization; Q13093;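 active = inhibition above the mean inhibition across the screen plus 3 SD, cut at about 25% in these data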;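 also: inhibitors block binding of the rhodamine activity-based probe so polarization drops; 0% = enzyme with DMSO and 100% = wells lacking pPAFAH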
PAFAH1B2 inh: PAFAH1B2 (human) inhibition | AID 492953 | P68402 | actives 1.2% (n = 340,000) | recombinant PAFAH1B2, FP-rhodamine activity probe, fluorescence polarization | inhibition, % at 3.39 µM;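 active = inhibition above the mean of all tested compounds plus 3 SD, cut at about 24% in these data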;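 also: 0% = enzyme with DMSO and 100% = wells lacking PAFAH1B2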
Target sequence (P68402 whole entry, looked up): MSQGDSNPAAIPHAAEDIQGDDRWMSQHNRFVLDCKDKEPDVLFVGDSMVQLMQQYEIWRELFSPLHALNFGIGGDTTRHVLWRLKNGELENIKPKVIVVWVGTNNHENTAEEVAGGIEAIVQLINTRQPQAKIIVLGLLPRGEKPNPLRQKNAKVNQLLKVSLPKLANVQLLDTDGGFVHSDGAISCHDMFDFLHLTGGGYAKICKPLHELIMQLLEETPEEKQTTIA
PAFAH1B3 inh: inhibitors of human PAFAH1B3 | Q15102 | recombinant PAFAH1B3, FP-rhodamine probe, fluorescence polarization | inhibition, % at 3.39 µM | actives 0.28% (n = 340,000);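 active = inhibition above the screen-wide average of all tested compounds plus 3 SD, cut at about 25% in these data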;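 also: 0% = enzyme with DMSO only and 100% = wells lacking PAFAH1B3 protein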
Target sequence (Q15102 whole entry, looked up): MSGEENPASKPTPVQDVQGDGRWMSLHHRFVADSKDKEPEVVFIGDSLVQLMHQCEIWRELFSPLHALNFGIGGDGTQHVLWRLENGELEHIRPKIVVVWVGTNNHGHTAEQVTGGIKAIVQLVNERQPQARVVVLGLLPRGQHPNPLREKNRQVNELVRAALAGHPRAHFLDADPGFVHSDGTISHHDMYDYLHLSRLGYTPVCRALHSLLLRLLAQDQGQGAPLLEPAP
Fam108B inh: Fam108B inhibition, counter-screen for RBBP9 inhibitors; actives 0.33% (n = 300,000); inhibition, % at 9.51 µM; recombinant Fam108B, FP-Rh probe fluorescence polarization;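 active = inhibition above the screen mean inhibition plus 3 SD, computed separately per campaign, cut at about 18% in these data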;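 also: inhibitors lower polarization as less probe binds the enzyme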
pPAFAH confirm: confirmation of human plasma PAF acetylhydrolase (pPAFAH) inhibitors | shares compounds with pPAFAH inh | recombinant pPAFAH, FP-Rh probe fluorescence polarization | inhibition, % at 3.39 µM | actives 72% (n = 2,300) | AID 463230;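 active = mean inhibition of the triplicate above the hit cutoff set for the earlier primary screen, cut at about 25% in these data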;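 also: 0% = enzyme with DMSO and 100% = wells lacking pPAFAH enzyme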
* = called active by the depositor; . = not tested or not shown. Only some compounds are listed: those with a hit (about 2.8% of all), similar ones and a draw of the others.

SMILES	PAFAH2 FP inh	PME-1 inh	pPAFAH inh	PAFAH1B2 inh	PAFAH1B3 inh	Fam108B inh	pPAFAH confirm
N#CC(C#N)=C(N)/C(C#N)=C/c1cc(O)c(O)c(O)c1	35*	-7	39*	33*	39*	-1	60*
O=C(CSc1nc2cc([N+](=O)[O-])ccc2n1-c1ccccc1)NCc1ccc2c(c1)OCO2	3	-1	44*	-6	4	0	37*
N=C1/C(=C\c2ccc(OC(=O)c3ccccc3Cl)cc2)C(=O)N=C2SC(N3CCOCC3)=NN12	8	5	36*	5	16	1	33*
O=C(CNC(c1ccccc1)c1ccccc1)Nc1c(F)cccc1F	4	-7	89*	5	13	3	10
O=C(Nc1ccc(Oc2ccccc2)cc1)C1CCN(c2c3c(nc4ncnn24)CCC3)CC1	-1	-1	76*	1	-10	-1	75*
C#CCNc1cc(C)nc2ncnn12	8	-5	51*	-1	-6	2	2
NC(=O)c1ccc[n+](CC(=O)Nc2ccccc2C(=O)O)c1	3	2	1	3	2	0	.
C[C@H](CO)N1C[C@H](C)[C@@H](CN(C)C(=O)Nc2ccc(C(F)(F)F)cc2)Oc2ccc(NS(=O)(=O)c3ccc(F)cc3)cc2C1=O	9	.	61*	11	9	.	59*
CC(C)Cn1c(=O)c(C(=O)NCc2ccccn2)c(O)c2ccccc21	-4	-3	56*	-3	9	-2	3
COCC1CCN(C(=O)C2CCC(=O)N(Cc3cccc(F)c3)C2)CC1 (configuration not stated)	2	1	5	2	3	-2	.
O=C(Nc1ccccc1Cc1ccccc1)c1ccccc1NS(=O)(=O)c1ccc(Cl)s1	10	6	16	2	3	13	.
O=C(c1ccccc1)c1ccc2nc(-c3ccco3)c(-c3ccco3)nc2c1	31*	-6	58*	6	32*	9	43*
O=c1c(-c2ccc([N+](=O)[O-])cc2)coc2c(O)c(O)ccc12	24	-7	54*	9	17	1	78*
CN1CCN(CCCN2c3ccccc3Sc3ccc(Cl)cc32)CC1	5	14	45*	1	8	6	42*
CC(C)(C)c1ccc(NC(=O)COC(=O)c2ccc3ncsc3c2)cc1	23	-16	-2	1	-4	.	.
O=S(=O)(Nc1ccc2c(c1)nc1n2CCN(Cc2ccccc2)C1)c1ccc(Cl)cc1	4	-12	38*	33*	-3	-5	7
Oc1ccc(/C=N/Nc2cc(N3CCCC3)nc(N3CCCC3)n2)cc1O	9	6	56*	-2	20	6	28*
Cc1noc(C)c1S(=O)(=O)N1CCC(C(=O)N2CCC(N3CCCCC3)CC2)CC1	-1	3	-4	-2	1	-4	.
O=C(O)CC(CCc1ccccc1)OC1OC(CO)C(O)C(O)C1O (configuration not stated)	39*	-9	74*	18	25	-7	34*
COc1cccc2nc3cc(C)c(C)cc3nc12	25	8	42*	23	25	9	13
CN(CC(=O)Nc1ccc(Cl)c(C(F)(F)F)c1)C(=O)CCNC(=O)c1ccco1	4	-3	9	10	5	-2	.
CSCCC(NC(=O)c1ccccc1Cl)C(=O)NCC(c1ccc(F)cc1)N1CCOCC1 (configuration not stated)	-2	.	.	-1	4	.	.
C(=C\c1ccco1)/C1=NN(c2ccccc2)C(c2ccco2)C1 (configuration not stated)	4	-6	40*	-1	3	1	15
Cn1sccc1=O	2	-2	-4	-6	12	2	.
COc1ccc(C(=O)OCC(=O)Nc2ccc(N3CCOCC3)cc2)cc1	17	-5	8	-1	0	.	.
SMILES	PAFAH2 FP inh	PME-1 inh	pPAFAH inh	PAFAH1B2 inh	PAFAH1B3 inh	Fam108B inh	pPAFAH confirm
COc1ccccc1NS(=O)(=O)c1cc(NC(=O)c2cccs2)ccc1N1CCCC1	-33	-14	-1	-6	-3	7	.
CC(NC(=O)C1CC1)c1ccc(-c2ccccc2)cc1 (configuration not stated)	-2	-5	5	0	7	1	.
CCOC(=O)C1CCCN(C(=O)c2cc(-c3ccco3)nc3ccccc23)C1 (configuration not stated)	20	.	49*	3	6	.	40*
CCC(=O)NN1CCN(c2ccncc2S(=O)(=O)N2CCCCC2)CC1	-1	3	3	4	3	1	.
N#Cc1ccsc1NC(=O)CCN1C(=O)C2CCCCC2C1=O (configuration not stated)	3	.	-1	2	7	.	.
COc1cccc(C(=O)Nc2cccc(-c3ccccc3)c2)c1	-6	-17	0	3	0	-10	.
COc1ccc(NC(=O)Cn2nnc(C(=O)NCc3cccs3)c2N)cc1Cl	-2	-1	7	2	5	-6	.
Cc1ccc(N2C(=O)c3ccccc3C2C(=O)c2ccc(O)cc2O)cc1 (configuration not stated)	9	-1	47*	0	9	3	5
Cc1nn(-c2ccccc2)c2sc(-c3n[nH]c(=S)o3)cc12	19	39*	52*	4	9	7	69*
CC(=O)Nc1ccc(NC(=O)c2ccc(NS(=O)(=O)c3cc(C(C)(C)C)cc(C)c3C)cc2)cc1	-50	-52	-11	-28	-45	-27	.
O=c1nc2s/c(=C\c3ccco3)c(=O)n2nc1Cc1ccc(F)cc1	4	-4	40*	0	8	3	19
Cn1c(N)c(C(=O)COC(=O)c2ccccc2C(=O)c2ccc(Cl)cc2)c(=O)n(C)c1=O	2	.	-12	5	5	.	.
CCCCC(=O)Nc1c2c(nn1-c1ccc(C)cc1)CS(=O)(=O)C2	-6	-1	6	-1	1	-2	.
N#C/C(=C/c1ccc(F)cc1)S(=O)(=O)c1ccccc1	-2	-3	6	10	10	-3	.
Cc1ccc(S(=O)(=O)N2CCOCC2)cc1-c1n[nH]c(=S)n1-c1ccccc1	-2	1	-2	20	1	.	.
Cc1ccsc1CN(C)C(=O)C(NC(=O)c1cccc(S(=O)(=O)N2CCOCC2)c1)C(C)C (configuration not stated)	10	2	-2	5	-3	.	.
O=C(O)c1cc(-c2ccc(/C=C3\NC(=O)N(c4ccc(Cl)cc4)C3=O)o2)ccc1Cl	22	-11	37*	7	11	11	23
CCCSc1nc(O)c(C2OC(=O)c3c2ccc(OC)c3OC)c(=O)n1C (configuration not stated)	1	6	-2	0	0	3	.
Nc1ccc2nc(-c3cccc(-c4nc5ccc(N)cc5[nH]4)n3)[nH]c2c1	13	-20	35*	32*	30*	13	54*
